Bioassay records (PubChem BioAssay)
KDM5B inh: inhibitors of human KDM5B histone demethylase | Q9UGL1 | KDM5B demethylase, FDH-coupled NADH fluorescence (FDH is formaldehyde dehydrogenase) | Potency, µM (doses to about 57.7 µM), most hits filed as inhibitors | actives 2.6% (n = 220,000); further: nearly all actives have a fitted effect of over 70% in size
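Inhibition is measured as reduced NADH fluorescence generation from FDH coupling to formaldehyde release. Truncated KDM5BΔAP at 200 nM final acts on H3K4me3 peptide (12.5 µM in substrate mix) in pH 7.5 HEPES buffer with Tween-20, 30 min, room temperature.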
IP6K1 inh: blocks human inositol hexakisphosphate kinase 1. Q92551. IP6K1 kinase, ADP-Glo luminescence, 2 h; stronger effect = lower value. activity change, % (series mostly up to about 58 µM). actives 0.81% (n = 140,000). AID 1645851; in the data active means activity change below about -25%
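ADP-Glo luminescence measures ADP made by human IP6K1 during a 2 h RT reaction with ATP/IP6 (mix at 1.3 mM/130 uM); top library doses 57.5 and 19.1 uM final.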
SNCA expr inh: inhibitors of alpha-synuclein (SNCA) gene expression; Potency, µM (doses to about 57.2 µM), actives largely listed as inhibitors; HEK-293 SNCA-luciferase knock-in, luminescence, 24 h; AID 1671194; actives 0.17% (n = 140,000); further: nearly all actives have a fitted effect of over 45% in size
SNCA viab count: cell viability loss counter-screen | HEK-293-SNCA-luc viability, GF-AFC fluorescence, 24 h | Potency, µM (titrated, usually from 57.1 µM), actives largely listed as cytotoxic | actives 0.12% (n = 150,000); further: nearly all actives have a fitted effect of over 30% in size
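Cytotoxicity counterscreen: after 24 h compound treatment of genome-edited SNCA-luciferase HEK-293 cells, live-cell protease substrate GF-AFC read by fluorescence after 30 min; activity scaled between DMSO (0%) and medium-only (-100%), curves Hill-fitted.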
A number is an active result; – = inactive; ? = inconclusive; · = no result shown; [ ] = remark or other dose. This is a sample that favours compounds with a hit; in the whole collection about 2.8% have one here. Unless noted, the call rests on the fitted dose curve; in most records, active means well fitted curve in the direction sought with a large enough effect; inconclusive means small, poorly fitted or top-dose-only effect, or another doubt; inactive means no such curve, though single readings can be large; an effect the other way counts as inactive or inconclusive.

SMILES | KDM5B inh | IP6K1 inh | SNCA expr inh | SNCA viab count
Cn1c(=O)c2c(nc(N3CCN(c4ccccc4)CC3)n2Cc2ccccc2Cl)n(C)c1=O | – | · | · | ·
CCN(CC)CC(=O)N1CCC(C(=O)Nc2ccc(-c3nc4ccccc4o3)cc2)CC1 | 28.2µM | – | – | –
CC(C)NC(=O)C[C@@H]1c2nc(NC(=O)C3CCCCC3)sc2C[C@@H]2[C@](C)(CO)[C@H](O)CC[C@]21C | – | – | – | –
Cn1cnc2cc(-c3ccc(F)cc3)cc(C(=O)NCc3cccnc3)c21 | 31.6µM | – | – | –
O=C(NC1CCN(c2cc(-c3ccc(F)cc3)[nH]n2)C1)c1c[nH]c2ccccc12 (configuration not stated) | 14µM | – | ? | ?
CC(=O)N1CCC(NC[C@@H]2C=C(C)[C@H](Cc3nc4ccc(F)cc4[nH]3)C[C@H]2C(C)C)CC1 | – | – | – | –
COc1ccccc1-c1nc2cnccn2c1NCCC(=O)Nc1cc(F)ccc1F | 28µM | – | – | ?
COc1ccccc1C(=O)NCCn1ccn2nc(-c3ccc(C)c(C)c3)cc2c1=O | 28µM | – | – | –
COc1cc2c(cc1OC)C(C[C@H]1CN(S(=O)(=O)c3ccc(C#N)cc3)CC[C@H]1CC(=O)O)=NCC2 | 28µM | – | – | –
CCC(=O)N1CCC(CC)(N2CCN(S(=O)(=O)c3ccccc3C(F)(F)F)CC2)C1 (configuration not stated) | – | – | – | –
Cc1nn2c(c1-c1ccccc1C(C)C)N(C(=O)c1cc3ccccc3n1C)CCC2 | – | – | ? | 35.5µM
C=C1/C(=C/C=C2\CCC[C@]3(C)[C@@H]([C@H](C)/C=C/C(=O)C4CC4)CC[C@@H]23)C[C@@H](O)C[C@@H]1O | · | – | · | 24µM
CCOc1ccccc1CN1CCC([C@@H]2CNC[C@H]2CO)CC1 | – | – | 25µM | –[12.5 µM]
CC1=C[C@@H](CNC(=O)c2cnccn2)[C@H](C(C)C)C[C@H]1Cc1nc2ccc(F)cc2[nH]1 | ? | – | – | ?
OCCC1CCN(c2ccc(-c3nc(CCCc4ccccc4)no3)cn2)CC1 | – | – | – | –
Cn1ncc(N2CCCC(CC(=O)O)C2)cc1=O (configuration not stated) | – | – | – | –
CC(C)CCNC(=O)Cn1ccn2nc3c(c2c1=O)CCCC3 | 20µM | – | ? | –
CCC(CC)C(=O)N1C[C@@H]2CCCN3CCC[C@@H]([C@H]23)[C@H]1CCCC(=O)N1CCOCC1 | – | – | – | –
COCC(=O)N1CCN(c2nc3ncccc3o2)CC1 | 31.6µM | – | – | –
Cc1cc(C)n2nc(C(=O)N3CCN4C(=O)CN(C)C(=O)C4C3)cc2n1 (configuration not stated) | 28µM | – | – | –
Cc1cnc(-c2ccccc2)n1CCNC(=O)C1COc2ccccc2O1 (configuration not stated) | – | – | – | –
CN(C)CCCNC(=O)c1ccc2c(c1)N(S(C)(=O)=O)CC2 | ? | – | – | –
O=C(Nc1ccc(F)cc1)c1ccc2cc[nH]c2n1 | 112µM | – | – | ?
COCC(=O)N1C[C@H](NC(=O)c2nc3ccccc3n(C)c2=O)[C@@H](C2CC2)C1 | 22.4µM | – | – | –
COc1ccc(OC)c(NC(=O)CSC2=Nc3ccccc3C3=NC(CC(=O)NCc4ccco4)C(=O)N23)c1 (configuration not stated) | – | -25.3 | – | –
SMILES | KDM5B inh | IP6K1 inh | SNCA expr inh | SNCA viab count
COCCCNc1ncccc1-c1cc(-c2ccccc2)nc2c(C)noc12 | 40µM | – | – | –
CCCNC(=O)[C@H]1O[C@H]1C(=O)N[C@H](C(=O)N1CCC[C@@H]1C(=O)OC)C(C)CC (some centres not stated) | · | · | ? | 22µM
Cc1ccc2c(C(=O)N3CCN(C(C)C)CC3)cc(NC(=O)C(C)C)cc2n1 | 25.1µM | – | – | –
CCOC(=O)c1cc2c(=O)n3ccccc3nc2n(Cc2ccco2)c1=NC(=O)c1c(F)cccc1Cl | ? | -60 | ? | ?
O=C(CCS(=O)(=O)c1nc(-c2cccs2)cc(C(F)(F)F)n1)Nc1ccc(F)c(Cl)c1 | ? | – | ? | ?
CN(C)CCNC(=O)c1cccnc1N1CC2CC(C1)[C@H]1CCCC(=O)N1C2 (some centres not stated) | ? | – | – | –
COc1ccc(-c2cc(N3CCCN(C(=O)c4cccc5[nH]ccc45)CC3)n[nH]2)cc1 | 28µM | – | – | –
Cc1cn2nc(C(=O)N3CCN(c4cccc(Cl)c4)CC3)cc2c(N2CCCC2)n1 | 35µM | – | – | –
COc1ccc2cc(C(C)C(=O)NC3CC3)ccc2c1 (configuration not stated) | – | · | · | ·
CC(C)c1cccc(NC(=O)C2CCN(C(=O)c3ncn4c3COC(c3ccccc3)C4)CC2)c1 (configuration not stated) | – | – | – | –
COc1ccccc1-c1[nH]nc2ncc(-c3cccc(O)c3)nc12 | 35µM | – | – | –
COc1cc(Cl)ccc1C(=O)N1CCC2(CC1)NC(=O)N(c1ccc(F)cc1)N2 | – | – | – | –
CSc1cccc(NC(=O)/C=C/c2cccc3ccccc23)c1 | – | · | · | ·
C#CCNC(=O)c1nc(-c2cccnc2)c2ccccn12 | – | – | – | –
CNC(=O)c1cccc(-c2cnc(Nc3cccnc3OC)c3c2CCO3)c1 | 35.5µM | – | – | ?
